This is an account of results in PubChem BioAssay (NCATS).

SMILES strings stand for the structures. Values joined by “and” are separate entries in the source; they are usually repeats but may differ in a detail not shown here. Equal values may be shown once. Values without a mark were called inactive. Results filed as inconclusive are left out. Active and inactive are the calls of the source. Unless noted, the call rests on the fitted dose curve; in most records, active means well fitted curve in the direction sought with a large enough effect; inconclusive means small, poorly fitted or top-dose-only effect, or another doubt; inactive means no such curve, though single readings can be large; an effect the other way counts as inactive or inconclusive.

Assay [1] addresses Glucocorticoid receptor (Homo sapiens) (UniProt P04150). The experiment in a line: GR-EFC Redistribution (AID 451; calls by dose curve; further: potency means the concentration at half of the fitted maximal effect). The settings on record: CHO-K1 GR-EFC translocation, beta-gal luminescence, 2 h. A digest of the protocol:
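CHO-K1 cells stably expressing nuclear-localized β-gal enzyme acceptor and GR fused C-terminally to the enzyme donor fragment; ligand-driven nuclear translocation restores β-gal by complementation. Compounds titrated up to 46 uM final, 2 h at 37 °C; luminescence read.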

The target in assay [2] is Mitogen-activated protein kinase 10 (Mus musculus) (UniProt Q61831). The experiment in a line: JNK3 AlphaScreen Assay (AID 530; active means well fitted curve in either direction with a large enough effect, not every such curve was filed as active;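 further: kinase came from lysate of stimulated human HepG2 cells; signal reports phosphorylation of biotinylated GST-cJun 1-79 at Ser73 with 10 µM ATP; on the % scale 0 is the no-effect control and ±100 the full control effect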). The conditions noted are these: JNK3 lysate, c-Jun phosphorylation; series mostly up to 57.1 µM. In a few lines:
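JNK3 came from HepG2 lysates pre-activated with IL-1beta and TNF-alpha and phosphorylated biotinylated GST-cJun (1-79) at 10 uM ATP, pH 7.6, room temperature. Compounds were titrated. AlphaScreen signal used anti-phospho-cJun (Ser73) antibody.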

Assay [3] concerns the target 3',5'-cyclic-AMP phosphodiesterase 4B (Homo sapiens) (UniProt Q07343). In words: qHTS Assay for Inhibitors of PDE-IV (AID 607; active means well fitted activation curve with a large enough effect in the main read-out, with a control signal flat, not every such curve was filed as active; further: % of control where 0% means no effect). The settings on record: HEK293 ACTOne CNG channel cells, membrane potential fluorescence; series mostly up to 22.9 µM. In a few lines:
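ACTOne HEK293 cells carry a modified cAMP-gated CNG channel and express endogenous PDE4; plated 1000 cells/well, compounds up to 22.9 uM final. Membrane-potential dye fluorescence (ex 535/em 590) was read; parental cells received 10 uM forskolin + 100 uM RO 20-1724.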

A short description of assay [4]: Cell Viability - N2a (AID 540). Further: nearly all actives have a fitted effect of over 45% in size. Further: potency means the concentration at half of the fitted maximal effect.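 On activity change, negative = cytotoxicity: plate controls were DMSO alone for no effect and tamoxifen control for full effect.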 The conditions noted are these: N2a mouse neuroblastoma cell viability; activity change, negative = cytotoxicity: at 92.2 µM (top of the series). A digest of the protocol:
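Mouse neuroblastoma N2a cells (1500/well) were preincubated 5 hr at 37 °C, then exposed to compounds for 40 hr at 37 °C in complete medium. Viability was read as intracellular ATP by CellTiter-Glo luminescence; AC50 from Hill fits.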

A short description of assay [5]: Cell Viability - NIH 3T3 (AID 541).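 Further: plate controls were DMSO alone for no effect and tamoxifen positive control for full effect; nearly all actives have a fitted effect of over 25% in size.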 The conditions noted are these: NIH 3T3 cell viability, qHTS; activity change, negative = cytotoxicity: at 92.2 µM (top of the series). A digest of the protocol: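 NIH 3T3 mouse embryo fibroblasts (1000 cells/well) were plated in complete medium and treated with compound for 40 hr at 37 °C. Viability was read as intracellular ATP by CellTiter-Glo luminescence; AC50 values came from Hill-equation fits of concentration-response data.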

The nature of assay [6]: Cell Viability - HUV-EC-C (AID 542). Further: on the % scale 0 is the no-effect control and ±100 the full control effect; nearly all actives have a fitted effect of over 35% in size. The conditions noted are these: HUV-EC-C endothelial cell viability, qHTS; series mostly up to 92.2 µM. In a few lines:
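HUV-EC-C normal human vascular endothelial cells, 1000 cells/well, pre-incubated 5 hr at 37 °C, then exposed to compounds for 40 hr at 37 °C in complete medium. Viability measured as intracellular ATP by CellTiter-Glo luminescence; AC50 from Hill fits.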
For orientation: qHTS replaces the single test concentration by a dilution series.

Assay [7] can be described thus: Cell Viability - H-4-II-E (AID 543). Further: potency means the concentration at half of the fitted maximal effect; nearly all actives have a fitted effect of over 35% in size. The conditions noted are these: H-4-II-E rat hepatoma viability; series mostly up to 92.2 µM. A digest of the protocol: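 Rat hepatoma H-4-II-E cells (1500/well) were plated, incubated 5 hr at 37 °C, then exposed to compounds for 40 hr at 37 °C. Cellular ATP was read by CellTiter-Glo luminescence; AC50 came from Hill-equation fits of concentration-response data.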

Assay [8] can be described thus: Cell Viability - SH-SY5Y (AID 544). Further: nearly all actives have a fitted effect of over 55% in size. Further: potency means the concentration at half of the fitted maximal effect. The conditions noted are these: SH-SY5Y neuroblastoma cell viability; viability change, negative = cytotoxic: at 92.2 µM (top of the series). In a few lines:
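Human neuroblastoma SH-SY5Y cells (1500/well) in complete medium were exposed to compounds for 40 hr at 37 °C; intracellular ATP was then quantified by CellTiter-Glo luminescence after 20 min at room temperature. AC50 came from Hill-equation concentration-response fits.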

Assay [9] is described as follows: Cell Viability - Renal Proximal Tubule (AID 545). Further: nearly all actives have a fitted effect of over 40% in size. Further: potency means the concentration at half of the fitted maximal effect. The settings on record: renal proximal tubule cells viability, primary cells of rat origin; series mostly up to 91.7 µM. In a few lines: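 Rat renal proximal tubule primary cells, 1000/well, exposed to compounds for 40 hr at 37 °C in complete medium; cellular ATP read by CellTiter-Glo luminescence. AC50 from concentration-response fitted with standard Hill equation.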

Assay [10] can be described thus: Cell Viability - Mesenchymal (AID 546).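 Further: cells exposed to compound for 40 hours before reading.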 The conditions noted are these: mesenchymal cells viability, qHTS; series mostly up to 91.7 µM. A digest of the protocol:
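Normal human renal glomerulus-derived kidney mesenchymal cells, 1000 per well in complete medium, were treated with compounds for 40 hr at 37 °C. Viability was read as intracellular ATP by CellTiter-Glo luminescence; AC50 values came from Hill-equation fits of qHTS concentration-response data.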

The nature of assay [11]: Cellular Toxicity (caspase-3) HepG2 (AID 654).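 Further: cells exposed to compound for 16 hours before reading; 0% = DMSO alone and 100% = caspase signal from 100 µM tamoxifen.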 The settings on record: HepG2 caspase-3 activation, luminescence, 0% = DMSO only, 100% = tamoxifen; series mostly up to 92.2 µM. A digest of the protocol: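 HepG2 cells (1500/well) in complete medium were treated with compounds for 16 hr at 37 °C. Caspase-3/7 activity was then read as luminescence from peptide-aminoluciferin cleavage. AC50 came from Hill fits, normalized to DMSO and 100 uM tamoxifen.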

Assay [12] can be described thus: Cellular Toxicity (caspase-3) Jurkat (AID 655).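 Further: cells exposed to compound for 16 h at 37 °C before reading.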 Further: potency means the concentration at half of the fitted maximal effect. The conditions noted are these: Jurkat caspase-3 activation, luminescence; series mostly up to 92.2 µM. In a few lines:
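Jurkat cells (5000/well) in complete medium exposed 16 h at 37 C; caspase-3/7 activity read by Caspase-Glo luminescence after 20 min at room temperature. Normalized to DMSO and 100 uM tamoxifen; AC50 from Hill fits.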

Assay [13] can be described thus: Cellular Toxicity (caspase-3) HUV-EC-C (AID 656). The conditions noted are these: HUV-EC-C cells, caspase-3 activation (apoptosis), vehicle = 0, 100 µM tamoxifen = 100%; series mostly up to 92.2 µM. In a few lines:
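HUV-EC-C cells (1000/well) in complete medium, compound-treated 16 h at 37 °C; caspase-3/7 activity read by Caspase-Glo 3/7 luminescence. Normalized to DMSO (basal) and 100 uM tamoxifen (100%); AC50 from Hill-equation concentration-response fits.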

Assay [14] is described as follows: Cellular Toxicity (caspase-3) SHSY5Y (AID 657). The conditions noted are these: SH-SY5Y caspase-3 activation, DMSO zero, 10 µM staurosporine = 100%; series mostly up to 91.7 µM. A digest of the protocol: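 SH-SY5Y human neuroblastoma cells, 1500/well, exposed to compound for 16 hours at 37 °C in complete medium. Caspase-3/7 activity read by Caspase-Glo luminescence after 1 hr at room temperature, normalized to DMSO and 10 uM staurosporine; AC50 from Hill fit.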

Assay [15] is described as follows: Cellular Toxicity (caspase-3) BJ (AID 658). The conditions noted are these: BJ fibroblasts, luminescence, normalized: DMSO 0%, staurosporine 100%; series mostly up to 91.7 µM. A digest of the protocol: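 Luminescent aminoluciferin-substrate cleavage reports caspase 3/7 activity in normal human BJ fibroblasts after 16 hr compound exposure at 37 °C. Normalized to DMSO (basal) and 10 uM staurosporine (100%); AC50 from Hill fit of concentration-response.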

The nature of assay [16]: Cellular Toxicity (caspase-3) Mesangial (AID 660).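 Further: cells exposed to compound for 16 h before the caspase read.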 The conditions noted are these: mesangial cells, normalized: DMSO 0%, 100 µM tamoxifen 100%; series mostly up to 91.7 µM. In a few lines:
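Human renal glomerular mesangial cells (1000/well) were treated with compounds for 16 h at 37 °C in complete medium, then caspase 3/7 activity was read by Caspase-Glo luminescence. Data were normalized to DMSO and 100 uM tamoxifen; AC50 from Hill fits.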

A short description of assay [17]: Cellular Toxicity (caspase-3) H-4-II-E (AID 663).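 Further: cells exposed to compound for 16 hr before readout.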 The conditions noted are these: H-4-II-E rat hepatoma, scaled: DMSO 0%, 100 µM tamoxifen 100%; series mostly up to 92.2 µM. In a few lines:
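Luminescence from caspase-cleaved aminoluciferin substrate, read 20 min after reagent addition, reports caspase 3/7 activation in rat H-4-II-E cells after 16 hr compound exposure. Normalized to DMSO (basal) and 100 uM tamoxifen (100%); AC50 from Hill fits.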

Assay [18] is described as follows: Cellular Toxicity (caspase-3) Hek293 (AID 664).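 Further: cells exposed to compound for 16 h at 37 °C before readout.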 The conditions noted are these: HEK293 caspase-3 activation; caspase-3 activation: at 92.2 µM (top of the series), DMSO = 0%, 100 µM tamoxifen = 100%. In a few lines: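 HEK293 cells were exposed to compounds in complete medium for 16 hr at 37 °C, then caspase-3/7 activity was read by Caspase-Glo 3/7 luminescence after 20 min at room temperature. Data normalized to DMSO and 100 uM tamoxifen; AC50 from Hill fits.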

Assay [19] can be described thus: Cellular Toxicity (caspase-3) N2a (AID 665).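 Further: compound exposure lasted 16 h at 37 °C before readout.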 The settings on record: N2a cells, luminescence, normalized: DMSO 0%, 10 µM staurosporine 100%; series mostly up to 92.2 µM. In a few lines:
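Mouse N2a neuroblastoma cells (1500/well) were treated with compounds for 16 h at 37 °C, then caspase-3/7 activity was read by Caspase-Glo luminescence after 1 h at room temperature. Data were normalized to DMSO and 10 uM staurosporine; AC50 from Hill fits.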

Sequence of Glucocorticoid receptor (Homo sapiens) (P04150 whole entry, looked up, the tested form may be a part): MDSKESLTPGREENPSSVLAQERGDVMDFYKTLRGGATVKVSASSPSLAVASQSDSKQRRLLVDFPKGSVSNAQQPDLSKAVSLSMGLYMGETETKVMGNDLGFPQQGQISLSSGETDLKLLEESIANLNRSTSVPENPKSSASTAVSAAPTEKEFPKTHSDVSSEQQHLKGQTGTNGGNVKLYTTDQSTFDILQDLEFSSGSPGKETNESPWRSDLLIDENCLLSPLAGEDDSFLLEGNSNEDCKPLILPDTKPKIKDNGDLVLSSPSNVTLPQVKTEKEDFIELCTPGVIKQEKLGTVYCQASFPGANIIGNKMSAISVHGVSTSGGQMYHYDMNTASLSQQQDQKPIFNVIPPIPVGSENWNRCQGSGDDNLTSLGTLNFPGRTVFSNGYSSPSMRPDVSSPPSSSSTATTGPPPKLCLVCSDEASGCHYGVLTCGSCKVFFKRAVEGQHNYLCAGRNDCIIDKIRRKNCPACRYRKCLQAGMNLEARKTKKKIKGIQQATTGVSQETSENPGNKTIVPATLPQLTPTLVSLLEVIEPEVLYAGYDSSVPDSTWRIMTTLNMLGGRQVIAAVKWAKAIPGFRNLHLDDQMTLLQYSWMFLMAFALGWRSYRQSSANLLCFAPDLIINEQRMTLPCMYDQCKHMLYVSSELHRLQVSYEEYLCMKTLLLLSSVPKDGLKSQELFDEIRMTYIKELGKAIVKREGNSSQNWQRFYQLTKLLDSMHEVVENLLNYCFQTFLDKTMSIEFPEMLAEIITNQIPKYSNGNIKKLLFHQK
Sequence of 3',5'-cyclic-AMP phosphodiesterase 4B (Homo sapiens) (Q07343 whole entry, looked up): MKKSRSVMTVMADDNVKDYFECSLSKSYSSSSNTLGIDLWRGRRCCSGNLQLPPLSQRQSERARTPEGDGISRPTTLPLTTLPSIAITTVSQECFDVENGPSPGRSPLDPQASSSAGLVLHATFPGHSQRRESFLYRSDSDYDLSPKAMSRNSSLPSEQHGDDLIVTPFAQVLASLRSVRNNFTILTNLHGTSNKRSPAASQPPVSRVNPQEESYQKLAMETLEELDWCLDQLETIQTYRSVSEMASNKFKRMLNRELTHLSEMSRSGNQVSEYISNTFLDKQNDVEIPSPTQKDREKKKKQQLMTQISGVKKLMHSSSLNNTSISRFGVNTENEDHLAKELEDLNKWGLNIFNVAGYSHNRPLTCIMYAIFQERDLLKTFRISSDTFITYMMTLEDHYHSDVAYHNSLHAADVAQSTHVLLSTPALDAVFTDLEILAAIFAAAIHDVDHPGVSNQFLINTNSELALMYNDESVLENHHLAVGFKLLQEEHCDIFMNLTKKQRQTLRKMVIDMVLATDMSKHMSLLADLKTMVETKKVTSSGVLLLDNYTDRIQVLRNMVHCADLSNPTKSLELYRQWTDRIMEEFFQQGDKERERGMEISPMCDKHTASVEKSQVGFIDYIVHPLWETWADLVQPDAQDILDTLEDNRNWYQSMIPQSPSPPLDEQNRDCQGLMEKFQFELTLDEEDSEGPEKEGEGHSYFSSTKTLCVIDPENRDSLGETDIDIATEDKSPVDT

Regarding `CCOC(=O)Nc1ccc(NCc2ccc(F)cc2)nc1N`, in assay [1], the Potency was over 46 µM. Moreover, the outcome in [2] was inactive. For the same compound, in assay [3], the Potency result is “inactive”.

For `O=c1c(O)c(-c2ccc(O)c(O)c2)oc2cc(O)cc(O)c12`, the Potency entry in assay [3] was “inactive”.

For `CN1CCN(CCCN2c3ccccc3Sc3ccc(Cl)cc32)CC1`, in assay [2], the compound was classed as inactive. For the same compound, the Potency result in [3] was “inactive”.

For the compound `COC(=O)Nc1nc2ccc(C(=O)c3cccs3)cc2[nH]1`, the Potency in assay [1] was > 46 µM and > 20.6 µM. Also, the call in assay [2] was inactive. For the same compound, the Potency entry in assay [3] is “inactive”.

Turning to `CN(C)CCOC(c1ccccc1)c1ccccc1`, the outcome in assay [2] was inactive. Also, the Potency result in assay [3] was “inactive”.

As to `COc1cc2c(c(OC)c1OC)-c1ccc(OC)c(=O)cc1[C@@H](NC(C)=O)CC2`, the compound was called inactive in [2], in assay [6], in assay [10], in assay [11], in [13] and in assay [14]. Further, the result in assay [15], in [16], in assay [17] and in assay [19] was inactive. Moreover, the Potency in assay [4] is 0.01 µM (active); in [7], 0.126 µM (active); in assay [8], 5.01 nM (active) and 3.98 nM (active); in [9] it was 25.1 nM (active) and 20 nM (active); in [12] it was 3.98 nM (active) and 3.16 nM (active). Further, the Potency entry in assay [5], in [3] and in assay [18] was “inactive” each time.

Turning to `Clc1ccc(C(c2ccccc2Cl)C(Cl)Cl)cc1` (stereo not given), the activity change, negative = cytotoxicity in assay [4] is -100% (active). Also, the Potency entry in assay [5], in assay [9] and in assay [12] was “inactive” throughout. Moreover, the compound was called inactive in assay [6], in assay [10], in assay [11], in assay [13], in assay [14] and in [15]. Moreover, the outcome in [16] was inactive. For the same compound, in [18], the caspase-3 activation was 133% (active).

Take `Nc1c2c(nc3ccccc13)CCCC2`: the compound was classed as inactive in assay [2], in assay [6], in [10], in assay [11], in assay [13] and in assay [14]. In addition, the call in assay [15], in assay [16], in assay [17] and in [19] was inactive. In [4], the activity change, negative = cytotoxicity is -21.2%. Moreover, the Potency result in assay [5], in assay [8], in assay [9], in assay [12] and in assay [18] was “inactive” each time.

Take `Cn1ccc2cc3c(cc21)CCN3C(=O)Nc1cccnc1`: the Potency in [1] was over 46 µM. For the same compound, the compound was called inactive in assay [2]. In assay [3], the Potency result was “inactive”.
